SMN2 splice up – enhancers of SMN2 splice variant expression | HEK293 SMN2-luciferase splicing reporter, luminescence, 30-36 h | Potency, µM (titrated, usually from 46.1 µM), inactives show at the top dose activity change, positive = activation, hits mostly activators | hit rate 2.8% among 210,000 | AID 1458; also: % of control where 0% means no effect; nearly all actives have a fitted effect of over 55% in size
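HEK293 cells carry an SMN2 minigene-luciferase reporter in which exon 7 inclusion puts luciferase in frame. Cells were seeded at 2000 cells/well, attached for 10-12 hours, then exposed to compounds for 30-36 hours at 37C before ONE-Glo luminescence.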
NPC1 prom act – NPC1 promoter activation. Huh7 NPC1 promoter luciferase reporter, 24 h. Potency, µM (series often up to 9.22 µM), for the others: at the highest dose activation, hits mostly activators. hit rate 2.4% among 320,000. AID 485313; also: % of control where 0% means no effect; nearly all actives have a fitted effect of over 60% in size
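Huh7 reporter cells (NPC1 promoter driving luciferase) are dosed with compound for 24 h at 37 °C, 5% CO2; luciferase detection reagent is then added and luminescence measured after 10 min at ambient temperature.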
KinaseGlo FLuc – blocks Kinase-Glo luciferase, a counter-screen artifact | Q27757 | Kinase-Glo luciferase, ATP luminescence, 8 min | Potency, µM (titrated, usually from 38.3 µM), for inactives: top-dose activity change, negative = inhibition, most hits filed as inhibitors | hit rate 0.28% among 200,000; also: % is scaled to controls: 0 for no effect and ±100 for the full control effect; nearly all actives have a fitted effect of over 60% in size
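Substrate mix (final 50 mM imidazole pH 7.2, 50 mM KCl, 7 mM MgCl2, 10 uM ATP, 0.01% Tween 20, 0.05% BSA) plus pin-tool compound, then Kinase-Glo detection mix; 8 min ambient, luminescence read.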
ELG1 genotoxic – inducers of genotoxicity in HEK293T ELG1-luciferase cells; HEK293T ELG1-luciferase reporter, luminescence, 16 h; Potency, µM (top dose mostly 46 µM), for the others: top-dose activity change, positive = activation, usual class: activators; hit rate 1.3% among 330,000; also: % of control where 0% means no effect; nearly all actives have a fitted effect of over 60% in size
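Step 1: seed 2,000 HEK293T ELG1-luciferase cells per well. Step 2: add compound or DMSO, incubate 16 hr at 37 °C. Step 3: ONE-Glo, 30 min at room temperature, read luminescence.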
Rab9 promoter act – activators of Rab9 promoter | Huh7 Rab9 promoter-luciferase reporter, luminescence, 24 h | Potency, µM (highest dose often 9.22 µM), inactives show top-dose activation, negative = inhibition, most hits filed as activators | hit rate 2.8% among 320,000 | AID 485297; also: % of control where 0% means no effect; nearly all actives have a fitted effect of over 60% in size
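Cells were plated at 1500 per well in reduced-serum medium with 10% FBS and left 2 h. Compound in DMSO was then added for 24 h at 37 °C. Reporter signal was read by luminescence after 10 min with luciferase detection reagent.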
FLuc counter – firefly luciferase modulation, counter-screen for miR-21 project; P08659; purified FLuc, Km substrates, luminescence inhibition; Potency, µM (titrated, usually from 57.5 µM), for the others: top-dose activity change, negative = inhibition, most hits filed as inhibitors; hit rate 6.9% among 360,000;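 also: plate controls were vehicle for no effect and reference inhibitor for full effect; nearly all actives have a fitted effect of over 55% in size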
Target sequence (P08659 whole entry, looked up): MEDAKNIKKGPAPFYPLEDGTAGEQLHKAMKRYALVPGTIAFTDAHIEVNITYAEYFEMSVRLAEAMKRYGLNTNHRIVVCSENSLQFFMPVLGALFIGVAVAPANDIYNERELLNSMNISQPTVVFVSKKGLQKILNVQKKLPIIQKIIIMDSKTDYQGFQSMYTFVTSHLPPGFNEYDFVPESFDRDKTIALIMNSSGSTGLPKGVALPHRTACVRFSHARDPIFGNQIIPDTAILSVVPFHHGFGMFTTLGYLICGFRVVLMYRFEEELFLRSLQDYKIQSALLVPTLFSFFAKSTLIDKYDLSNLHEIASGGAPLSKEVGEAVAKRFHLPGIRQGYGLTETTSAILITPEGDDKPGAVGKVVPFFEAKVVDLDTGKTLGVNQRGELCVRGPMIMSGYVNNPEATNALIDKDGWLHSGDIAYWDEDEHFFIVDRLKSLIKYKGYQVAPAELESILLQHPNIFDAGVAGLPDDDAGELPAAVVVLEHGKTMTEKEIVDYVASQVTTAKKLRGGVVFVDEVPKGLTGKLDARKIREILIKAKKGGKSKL
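Purified P. pyralis luciferase, 10 nM final, with Km-level 10 uM D-luciferin and 10 uM ATP in 50 mM Tris acetate pH 7.5, 10 mM Mg acetate, 0.01% Tween-20, 0.05% BSA; 6-point qHTS titration about 60 µM downward; luminescence read.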
Numbers without * were called inactive; [ ] = remark or other dose. Rows were chosen to be rich in hits. Some 7.3% of all compounds tested hit in one or more screens of this group. Calls follow the shape of the dose curve; as a rule, active = well fitted curve in the direction sought with a large enough effect; inconclusive = small, poorly fitted or top-dose-only effect, or another doubt; inactive = no such curve, though single readings can be large; an effect the other way counts as inactive or inconclusive. Potency is read from the fitted curve at half-maximal effect.

`COc1ccc(-c2noc(C3CCCN(C(=O)c4ccccc4)C3)n2)cc1` (stereo not given) gave NPC1 prom act 0%, ELG1 genotoxic 0%, Rab9 promoter act -5% and FLuc counter 19µM*.
Screening COc1cccc(NC(=O)Nc2nc(-c3ccc(OC)c(OC)c3)cs2)c1 returned NPC1 prom act -15%, ELG1 genotoxic -26%, Rab9 promoter act -7% and FLuc counter inconclusive.
For O=C(c1cccc(F)c1)N1CCC[C@@]2(CCN(c3ccccn3)C2)C1 the results were SMN2 splice up -12% and KinaseGlo FLuc -1%.
O=C(Nc1ccc(F)c(F)c1)c1ccc(=O)n(Cc2ccc(F)cc2)c1 was read as FLuc counter -1%.
Screening Cc1ccccc1C(=O)O/N=C1\CCS(=O)(=O)c2sccc21 returned SMN2 splice up 16%, NPC1 prom act inconclusive, KinaseGlo FLuc 1%, ELG1 genotoxic 12µM*, Rab9 promoter act inconclusive and FLuc counter 0.6µM*.
Screening COc1ccc(Nc2nc(NCc3ccco3)nc(N/N=C/c3ccc(O)cc3)n2)cc1 returned NPC1 prom act -1%, KinaseGlo FLuc -2%, ELG1 genotoxic -7%, Rab9 promoter act 1% and FLuc counter 15µM*.
CC(=O)c1sc(Nc2cccc(C)c2)nc1C was read as SMN2 splice up inconclusive, NPC1 prom act 20%, KinaseGlo FLuc -4%, ELG1 genotoxic inconclusive, Rab9 promoter act inconclusive and FLuc counter 21µM*.
Cc1ccc(Sc2c(C)nn(C(C)(C)C)c2OC(=O)CC(C)C)cc1 was read as SMN2 splice up -11% and FLuc counter 5%.
For O=C(CN1CCN(Cc2ccccc2)CC1)N/N=C/c1ccccc1F the results were NPC1 prom act 14%, ELG1 genotoxic -3%, Rab9 promoter act 1% and FLuc counter 2%.
Screening O=C(Nc1ccccn1)c1csc2c1CCCC2 returned SMN2 splice up 13µM*, NPC1 prom act inconclusive, KinaseGlo FLuc -4%, ELG1 genotoxic 7.3µM*, Rab9 promoter act 1.8µM* and FLuc counter 6.7µM*.
COc1ccc(-c2ccc(-c3noc(-c4cccc(OC)c4)n3)c(OC)n2)cc1 was read as SMN2 splice up -46%, NPC1 prom act -2%, KinaseGlo FLuc 0%, ELG1 genotoxic 2%, Rab9 promoter act 10% and FLuc counter 7.6µM*.
CCOc1ccc(CNC(=O)CCS(=O)(=O)c2cc3c4c(c2)CCN4C(=O)CC3)cc1OC was read as FLuc counter -5%.
COc1ccc(-c2csc(NC(=O)c3ccccc3F)c2C(=O)O)cc1 was read as NPC1 prom act inconclusive, ELG1 genotoxic -4%, Rab9 promoter act 17% and FLuc counter 24µM*.
Cc1ccccc1OCc1nc(-c2ccc(NC(=O)c3ccc4c(c3)OCO4)cc2)no1 was read as SMN2 splice up -8%, NPC1 prom act 19%, KinaseGlo FLuc -8%, ELG1 genotoxic 9%, Rab9 promoter act 4% and FLuc counter inconclusive.
O=C(Nc1ccc2ncccc2c1)c1cccc(Br)c1 was read as NPC1 prom act inconclusive, ELG1 genotoxic inconclusive, Rab9 promoter act 2.5µM* and FLuc counter 11µM*.
For CCC(C)c1ccc(OCc2ccc(C(=O)OC)o2)cc1 (stereo not given) the results were NPC1 prom act 0.63µM*, ELG1 genotoxic inconclusive, Rab9 promoter act 0.5µM* and FLuc counter inconclusive.
Cc1ccc(-c2nc3sc(CCNC(=O)c4ccco4)c(C)n3n2)cc1 was read as FLuc counter 13µM*.
O=C(CCc1nc2ccccc2s1)N1CCN(S(=O)(=O)c2cccs2)CC1 was read as SMN2 splice up -9%, NPC1 prom act 13%, KinaseGlo FLuc -4%, ELG1 genotoxic -8%, Rab9 promoter act 2% and FLuc counter -13%.
Screening CC1(C)OCC(CSC2=C(SCC3COC(C)(C)O3)C(=O)c3ncccc3C2=O)O1 (stereo not given) returned SMN2 splice up -32% and KinaseGlo FLuc -8%.
Screening CCOc1ccc(-c2nnc(SCC(=O)Nc3cccc(Cl)c3C)o2)cc1 returned FLuc counter 13µM*.
`c1cncc(CNCc2cccnc2)c1` gave SMN2 splice up -5%[9.22 µM] and KinaseGlo FLuc -4%[7.66 µM].
For CCC(Oc1ccccc1)C(=O)Nc1ccc(O)c(-c2nc3cc(C)ccc3o2)c1 (stereo not given) the results were FLuc counter 15µM*.
For COCCCNC(=S)NNC(=O)c1cc(-c2cccnc2)nc2ccccc12 the results were NPC1 prom act 0%, ELG1 genotoxic 4%, Rab9 promoter act -3% and FLuc counter 11µM*.
CN(C(=O)CSc1ncnc2sccc12)C1CCCCC1 was read as NPC1 prom act inconclusive, ELG1 genotoxic inconclusive, Rab9 promoter act 2.8µM* and FLuc counter 13µM*.
`Cc1cc(N)c2ccccc2[n+]1CCCCCCCCCCCCCC[n+]1c(C)cc(N)c2ccccc21` gave SMN2 splice up -84% and KinaseGlo FLuc -6%.
`COc1ccc(CNC(=O)Cc2csc3nc(-c4ccc(C)cc4)cn23)cc1` gave FLuc counter 17µM*.
Screening Cc1noc(/C=C/c2cccs2)c1S(=O)(=O)N1CCC(C(=O)NCc2ccccc2Cl)CC1 returned SMN2 splice up -6% and FLuc counter 0%.
COC(=O)c1ccccc1NC(=O)Nc1ccc2c(c1)OCO2 was read as SMN2 splice up -15%, NPC1 prom act 21%, KinaseGlo FLuc 18%, ELG1 genotoxic inconclusive, Rab9 promoter act 26% and FLuc counter inconclusive.
For CCCOc1ccc(-c2nc3ccc(Br)cc3c(=O)o2)cc1 the results were SMN2 splice up 1% and FLuc counter inconclusive.
Screening COc1cc(-c2c(-c3ccsc3)sc3ccccc23)cc(OC)c1OC returned NPC1 prom act 1%, ELG1 genotoxic -1%, Rab9 promoter act -2% and FLuc counter 0%.

Compound activity from PubChem BioAssay.
